The results in this text go back to PubChem BioAssay.

One may read the inhibition as the change of the read-out against control, counted positive when it falls.

Molecules are shown by their SMILES. Activity calls are given as the source filed them.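 Rule for the calls, unless noted: active = fluorescence slope higher than the sample average by over 3 SD (cut at about -0.22 in these data, passing the limit was not always enough); inactive = the rest.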

Assay [1] is described as follows: inhibitors of TNFa-induced NFkB p65 translocation, primary screen, imaging, HUVEC, MLSMR starter and 10KST1 sets (AID 438;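 active = inhibition above 20% together with a positive visual image hit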;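 note: compound added about 3h40 before a 20 min TNFalpha stimulation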;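 for inhibition: signal is the nuclear over cytoplasmic p65 intensity ratio per well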). The conditions noted are these: HUVEC TNFa-induced p65 nuclear translocation; cell count: measured here: nuclei count (cytotoxicity indicator), at 2.08 µM; inhibition: at 2 µM, stronger effect = higher value, 0% TNFa-plus-vehicle, 100% no-TNFa wells.
The nature of assay [2]: reduction of polyQ htt aggregates in cells – imaging, exon1htt(103Q)mCFP cells, high-content imaging, primary screen (AID 483;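 active = visual image review flags a hit and inhibition of aggregation exceeds 20%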;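 note: compound exposure lasted 3 days before fixation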;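 for nuclei count: percent of the per-plate median nuclei count of sample wells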). Particulars: exon1htt(103Q)mCFP cell line, aggregate imaging, at 2 µM; inhibition of aggregation: stronger effect = higher value; nuclei count: measured here: cell count, toxicity.
Assay [3] can be described thus: endothelial E-selectin expression blockers – imaging, HUVEC, immunofluorescence, MLSMR starter and 10KST1 sets, primary screen (AID 487;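 active = visually confirmed hit in the image check and inhibition above 20%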;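 for inhibition: signal is fraction of cell area covered by stained E-selectin grains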;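 for nuclei count: 100% = median nuclei count of all wells on the same plate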). The conditions noted are these: HUVEC TNFalpha-induced E-selectin immunofluorescence imaging, at 2 µM; inhibition: stronger effect = higher value; nuclei count: measured here: cell number, toxicity.
For assay [4], the target named is Voltage-gated potassium channel subunit beta-2 (Rattus norvegicus) (UniProt P62483). The experiment in a line: inhibitors of rat Kvbeta2 reductase activity – biochemical, NADPH fluorescence, primary screen (AID 622).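 Note: slope of raw intensity against log time taken from 70 to 1610 s.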 The conditions noted are these: recombinant KvBeta, 4-cyanobenzaldehyde reduction, at 10 µM, stronger effect = higher value.
Assay [5] has the same target. Kind of assay: enhancers of rat Kvbeta2 NADPH turnover – biochemical, NADPH fluorescence, primary screen (AID 623;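 active = NADPH fluorescence slope more negative than the mean of all samples by about 3 SD, 99.7% confidence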;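 note: fluorescence intensity change per second fitted from 20 to 320 s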). Particulars: Recombinant KvBeta, NADPH fluorescence decrease slope, 10 min; at 10 µM; stronger effect = lower value.
For assay [6], the target named is Alpha-2C adrenergic receptor (Homo sapiens) (UniProt P18825). Kind of assay: compounds altering alpha2C-coupled GIRK flux – cell-based, HEK293 alpha2C/GIRK1/2, thallium flux, primary screen (AID 624;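 active = fluorescence slope after compound addition differing from the mean of all screened samples at 99.7% confidence, in either direction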;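 note: slope of fluorescence ratio to pre-addition baseline per second over 15 to 24 s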). Particulars: thallium flux BTC fluorescence, at 10 µM, actives lie on both sides.
Assay [7] is described as follows: blockers of RIG-like receptor reporter activation – cell-based, Sendai virus stimulus, luciferase, 10K MLSCN set, TLR/RLR signaling modifier project, primary screen (AID 602276;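 active = inhibition at or above 50% at 10 µM; inactive = inhibition below 50%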;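 note: firefly luciferase from ISG56 promoter only with Renilla not read in this screen; 0% = Sendai virus plus DMSO and 100% = medium plus DMSO without virus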). The conditions noted are these: HEK293 RL24 IRF3 luciferase reporter, at 10 µM, stronger effect = higher value. (A reporter such as luciferase makes a cellular process visible.)
The nature of assay [8]: TLR3 IRF3 reporter activation blockers – cell-based, poly I:C stimulus, luciferase, 10K MLSCN set, primary screen (AID 602277;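 active = inhibition of the reporter signal at or above 50%; inactive = inhibition below 50%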). Particulars: HEK293-TLR3 RL24 IRF3 luciferase reporter, at 10 µM, stronger effect = higher value.

Chain of Alpha-2C adrenergic receptor (Homo sapiens) (P18825 whole entry, looked up): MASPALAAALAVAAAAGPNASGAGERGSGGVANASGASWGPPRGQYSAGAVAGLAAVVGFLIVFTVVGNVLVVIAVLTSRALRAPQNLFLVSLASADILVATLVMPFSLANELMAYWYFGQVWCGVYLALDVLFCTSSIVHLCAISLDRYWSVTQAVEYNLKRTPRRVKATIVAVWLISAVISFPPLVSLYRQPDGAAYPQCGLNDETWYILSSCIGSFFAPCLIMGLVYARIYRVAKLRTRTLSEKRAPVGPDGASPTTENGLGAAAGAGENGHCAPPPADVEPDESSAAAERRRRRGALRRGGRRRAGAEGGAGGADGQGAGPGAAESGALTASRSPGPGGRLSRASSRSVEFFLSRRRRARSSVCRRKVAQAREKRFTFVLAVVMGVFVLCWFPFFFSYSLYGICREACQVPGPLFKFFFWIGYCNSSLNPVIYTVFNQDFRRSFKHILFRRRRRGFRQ
Chain of Voltage-gated potassium channel subunit beta-2 (Rattus norvegicus) (P62483 whole entry, looked up): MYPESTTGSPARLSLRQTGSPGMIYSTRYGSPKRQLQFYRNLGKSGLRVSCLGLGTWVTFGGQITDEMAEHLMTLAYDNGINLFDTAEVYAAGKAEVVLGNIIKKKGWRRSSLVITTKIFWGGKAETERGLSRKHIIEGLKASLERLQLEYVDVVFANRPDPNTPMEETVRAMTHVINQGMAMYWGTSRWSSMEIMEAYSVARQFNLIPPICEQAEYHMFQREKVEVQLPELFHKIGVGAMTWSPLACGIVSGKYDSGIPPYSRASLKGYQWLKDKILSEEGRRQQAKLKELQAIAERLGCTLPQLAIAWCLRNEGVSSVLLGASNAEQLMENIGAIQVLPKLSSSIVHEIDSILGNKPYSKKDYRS

Regarding `COc1ccc(-c2nc(CSCC(=O)NCc3ccc4c(c3)OCO4)c(C)o2)cc1OC`, the cell count in assay [1] came out at 477. Moreover, the inhibition was -3.3% (inactive) in assay [1], -83% (inactive) in assay [3], 9.89% (inactive) in assay [7] and 20.1% (inactive) in assay [8]. Further, the inhibition of aggregation in assay [2] is 16.1% (inactive). For the same compound, the figures for the nuclei count in assay [2] and in assay [3] were 104% and 114%, respectively. Further, the fluorescence slope in assay [4] is -0.43 (inactive). Further, the NADPH fluorescence slope in assay [5] was -5.4e-05 (inactive). In addition, in assay [6], the slope was 0.00553 (inactive).
`Cc1cc(C)nc(SCc2csc(N)n2)n1`: the cell count in assay [1] is 338. In addition, the inhibition in assay [1] is -3.6% (inactive); in assay [3], -56.8% (inactive); in assay [7], -0.264% (inactive); in assay [8], -2.76% (inactive). In assay [2], the inhibition of aggregation is -3.1% (inactive). Also, the nuclei count was 81.8% in assay [2] and 100% in assay [3]. The fluorescence slope in assay [4] is -0.347 (inactive). Also, the NADPH fluorescence slope in assay [5] was -4.2e-05 (inactive). Also, the slope in assay [6] was 0.00565 (inactive).
For the compound `N/C(=N/O)c1nc(N2CCCC2)nc(N(c2ccccc2)c2ccccc2)n1`, the cell count in assay [1] was 371. Besides, the inhibition in assay [1] is 0.4% (inactive); in assay [3] it was -300% (inactive); in assay [7], 13.2% (inactive); in assay [8] it was 40.9% (inactive). Also, the inhibition of aggregation in assay [2] was -18.1% (inactive). Besides, the nuclei count came out at 90.7% in assay [2] and 104% in assay [3]. The fluorescence slope in assay [4] is -0.593 (inactive). The NADPH fluorescence slope in assay [5] was -3.2e-05 (inactive). Moreover, the slope in assay [6] was 0.00592 (inactive).
Take `O=S(=O)(Nc1ccn(-c2ccccc2)n1)c1ccc(Br)cc1`: the cell count in assay [1] stood at 395. Also, the inhibition in assay [1] is -1.6% (inactive); in assay [3] it was -35.6% (inactive); in assay [7], 10.7% (inactive); in assay [8] it was 17.4% (inactive). Besides, the inhibition of aggregation in assay [2] was 20.2% (inactive). Also, the nuclei count in assay [2] was determined as 98%; in assay [3] it was 119%. In assay [4], the fluorescence slope was -0.413 (inactive). The NADPH fluorescence slope in assay [5] was 0.000106 (inactive). Moreover, in assay [6], the slope was 0.00791 (inactive).
With `COc1ccccc1NC(=O)C1=C(C)Nc2nc(CCCO)nn2C1c1cccnc1` (stereo not given), in assay [1], the cell count is 318. For the same compound, the inhibition was 1.6% (inactive) in assay [1], -30.7% (inactive) in assay [3], 6.83% (inactive) in assay [7] and 5.25% (inactive) in assay [8]. In assay [2], the inhibition of aggregation was 10.7% (inactive). Also, the values for the nuclei count in assay [2] and in assay [3] were 102% and 114%, respectively. Further, the fluorescence slope in assay [4] is -0.631 (inactive). Also, the NADPH fluorescence slope in assay [5] was -3.9e-05 (inactive). The slope in assay [6] is 0.00626 (inactive).
In the case of `Cc1ccc(S(=O)(=O)c2cc3c(=O)n4ccccc4nc3n(CC3CCCO3)c2=N)cc1C` (stereo not given), in assay [1], the cell count was 716. Besides, the inhibition was -1.6% (inactive) in assay [1], 0.8% (inactive) in assay [3], 13.6% (inactive) in assay [7] and 23.9% (inactive) in assay [8]. Besides, the inhibition of aggregation in assay [2] was -3.3% (inactive). Moreover, the values for the nuclei count in assay [2] and in assay [3] were 88.2% and 106%, respectively. The fluorescence slope in assay [4] was -0.439 (inactive). The NADPH fluorescence slope in assay [5] was -3.3e-05 (inactive). Moreover, the slope in assay [6] is 0.00461 (inactive).
In the case of `CCCNS(=O)(=O)c1ccc(C(=O)NCC2CCCO2)cc1` (stereo not given), in assay [1], the cell count worked out at 482. The inhibition in assay [1] was 2.6% (inactive); in assay [3], -95.5% (inactive); in assay [7], 10.8% (inactive); in assay [8] it was 20.7% (inactive). In addition, in assay [2], the inhibition of aggregation was -16.7% (inactive). The nuclei count in assay [2] and in assay [3] was 114% in each case. Besides, the fluorescence slope in assay [4] is -0.529 (inactive). Further, in assay [5], the NADPH fluorescence slope is -4.9e-05 (inactive). For the same compound, the slope in assay [6] is 0.00794 (inactive).
Regarding `Cc1ccccc1-n1c(=O)cc(NCc2ccc3c(c2)OCO3)[nH]c1=O`, the cell count in assay [1] amounted to 447. Moreover, the inhibition in assay [1] is 1.6% (inactive); in assay [3], -155% (inactive); in assay [7], 16.5% (inactive); in assay [8] it was 19.7% (inactive). Besides, the inhibition of aggregation in assay [2] was 40.2% (active). Moreover, the nuclei count was 74.9% in assay [2] and 95.2% in assay [3]. In addition, in assay [4], the fluorescence slope is -0.614 (inactive). Also, the NADPH fluorescence slope in assay [5] is 1.9e-05 (inactive). Further, the slope in assay [6] is 0.00889 (inactive).
On to `CCOC(=O)c1c(C)[nH]c(C(=O)COC(=O)c2ccc(F)c(S(=O)(=O)N3CCOCC3)c2)c1C`, for which the cell count in assay [1] is 376. In addition, the inhibition in assay [1] was 4.8% (inactive); in assay [3], -27.2% (inactive); in assay [7] it was 5.38% (inactive); in assay [8], 13.3% (inactive). In assay [2], the inhibition of aggregation is -173% (inactive). Also, the nuclei count in assay [2] was determined as 6.6%; in assay [3], 105%. In addition, the fluorescence slope in assay [4] was -0.6 (inactive). In addition, the NADPH fluorescence slope in assay [5] is -5.1e-05 (inactive). Also, the slope in assay [6] was 0.00426 (inactive).
Turning to `O=C(C1CCCCC1)N1CCC(c2nc3c(nnn3Cc3ccccc3Cl)c(=O)[nH]2)CC1`, in assay [1], the cell count worked out at 372. The inhibition is -1.5% (inactive) in assay [1], -144% (inactive) in assay [3], 11.3% (inactive) in assay [7] and 26.2% (inactive) in assay [8]. In addition, the inhibition of aggregation in assay [2] was -5.2% (inactive). For the same compound, the nuclei count in assay [2] worked out at 110%; in assay [3], 115%. Besides, the fluorescence slope in assay [4] was -0.359 (inactive). Also, in assay [5], the NADPH fluorescence slope is -4.8e-05 (inactive). Moreover, in assay [6], the slope is 0.00569 (inactive).
